± gives the standard deviation of the averaged measurements. In all, about 25,000 sequences were measured (“ln(normalized median fluorescence intensity)”: median about 10, highest 2% from about 12 on). This is one part of a sample in which the highest values are shown more often than they occur.
System: PfAP2-G AP2 domain (GST-tagged)
Test: gcPBM binding intensity (ln(normalized median fluorescence intensity)); higher = stronger DNA binding
Summary of the method: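 Plasmodium falciparum DNA-binding domains carrying a GST tag were expressed in E. coli and applied for 1 h, at about 25 μg on average, to an Agilent 4 × 180k array. The array held primer-extended double-stranded 36-bp intergenic genomic probes together with negative controls, and binding took place in 1× PBS with 1% milk, 0.2 mg/ml BSA, 0.5% salmon testes DNA and 0.03% Triton X-100. An Alexa488 anti-GST antibody detected bound protein, and the array was scanned at 488 nm. Binding intensity is taken as the highest Masliner-normalised natural-log median intensity across replicate spots of either probe orientation.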

Sequence | gcPBM binding intensity (ln)
GGAAACCTTTTTTTTACACACAATATATTAAGACTT [CACACA_site4899] | 9.86 ± 0.014
TTTGTAATAAACTACTTTTTTTTTTTTTTTTTTTTT [CACACA_negctrl_site571] | 10.9 ± 0.35
AGAAAAATTATTTTGCGTACATATTTACAATAAAAA [XGTACX_site2144] | 11.5 ± 0.75
AAAAAAATAACAAAGTGTACTTTTATATTTTACATA [XGTACX_site8954] | 11.3 ± 0.93
TATATATATATATGTTGTACAAAAATGTAAAATATA [XGTACX_site7761] | 11.1 ± 0.57
AAAAAAAATAATAATACACACAATATGATATGTACA [CACACA_site850] | 10.4 ± 0.17
TCAAAGGAATTTTTATGTACATATAAACTTTATTCT [XGTACX_site3432] | 11.2 ± 0.76
GAAAAAAGAAAAAAAAGTACACACATGTATATTAAT [XGTACX_site5265] | 11.5 ± 0.91
TATAATATGTTTGATGGTACACGTAAACACCTTGCA [XGTACX_site1643] | 11.1 ± 0.68
AACATATAAAAATGTGCACACACACCCATATATATA [CACACA_site1525] | 10.4 ± 0.3
TTGTTATATTACAGTAGTACATTTAAAATCTACTAC [XGTACX_site2620] | 11.4 ± 0.93
ATAATATATATATATATATTATCAAATATATATATA [GTGCAC_negctrl_site346] | 9.55 ± 0.23
TTAAGTATTTTACGTACACACTTATAAATGTACAGG [CACACA_site6012] | 11.7 ± 0.93
ATATGACGTAGTGGTGTACACACATGGTACCTTTAT [CACACA_site8436] | 11.9 ± 1.1
AATAAATATAAAAATGCACACACACTAATAAAAAAA [CACACA_site8201] | 10.2 ± 0.13
ATATAAACATGTTTGTGTACGTAATATGAAAAATAA [XGTACX_site8157] | 11.7 ± 1
AAAAAAAAAAAAAAAAGTACACATAATTGTATATGT [XGTACX_site6339] | 11.7 ± 0.75
CATACATATACTTTGTGTACATATATATATTATATA [XGTACX_site97] | 11.4 ± 0.78
CGATATGTTCAATATTGTACTATTTATAATAATATG [XGTACX_site3051] | 11 ± 0.69
ATTATATATACATATACACACATACGTACATACATA [CACACA_site9194] | 11.5 ± 0.93
TATATATAATATAGTGCATGTAAAAAATAAACCATG [TGCATGCA_site932] | 10.2 ± 0.16
AACGATATATGTACTACACACATTATGTCATCCTAT [CACACA_site2464] | 11.5 ± 0.83
TATGTTTTTGAATGAGTGCATTAAAATAAAACATTT | 10.2 ± 0.27
CATGCTTATATGTGCACACACAAAAGAAAAGAAAAA [CACACA_site1655] | 10.6 ± 0.62

Sequence | gcPBM binding intensity (ln)
ATAAACAGATAAAAGGGTACACACATATATACATGT [XGTACX_site452] | 11.4 ± 0.84
AATTGTACGTAGGGGTATAAAAGCTTAAAAATGGGG [CACACA_negctrl_site1392] | 11.6 ± 0.91
CATTATTCATTTTGGATGCACTGACAGAAAAATGGT | 10.4 ± 0.18
ATATAAATATTTATTAGTACACATTAGTGTAGTTTT [XGTACX_site4493] | 11.5 ± 0.88
AATCAAAAAAAATGTTGTACGCCTAATTATAATTAA [XGTACX_site8906] | 11.6 ± 0.8
TAAGTATAAAAAAATAGTACAATTATGAAATATCGT [XGTACX_site2529] | 11.2 ± 0.71
ACGTATCAATTTATTGGTACACATAAATATATATAT [XGTACX_site5556] | 11.3 ± 0.92
AATATAAAAAAAAAATGTACATATTATATATATATA [XGTACX_site5113] | 11.1 ± 0.72
CCAGTGTGCACCTTGCGTACATATTAAATTAATTAA [XGTACX_site3729] | 11.5 ± 0.96
AATAATCATTTTCATAGTACGTATGATTAGAAAAAA [XGTACX_site2589] | 11 ± 0.66
AAAAAACACCCATACACACACACACCGATATATATA [CACACA_site5808] | 10.1 ± 0.18
TATATATTATACACGTGTACACATTATAACAATATA [XGTACX_site7799] | 11.7 ± 0.77
TATTTATACTAATATGCATGTAATCGAAATACAGCT [TGCATGCA_site457] | 9.685 ± 0.078
AAAAAAAAAAGACACACACACACACGGAGATATATA [CACACA_site6216] | 10.1 ± 0.22
ACAGTATCTGGTAGCTGTACGAGTCGTAGAGAGTAG [XGTACX_site2041] | 11.2 ± 0.71
TATACGCATATTTTTACACACATATTTTTTCATATA [CACACA_site2546] | 10.02 ± 0.049
ATAAATTTTTAAACAGCACACATAAATATAATATAT [CACACA_site8691] | 10.06 ± 0.064
TATTTGATAAAAAAAAGTACTAGAATTTCGCTTTTG [XGTACX_site7754] | 11.1 ± 0.7
TCATATATATATATATGTACATATTTATGTATGTAT [XGTACX_site6291] | 11.1 ± 0.66
CCCACGTATATTTTGTGTACATAAATAAATAAATAA [XGTACX_site4046] | 11.6 ± 0.86
TATTTGTGTATTTTTACACACATTAATATATTTATA [CACACA_site7562] | 9.9 ± 0.2
ATTATACAAAATGGTAAGGAAAAGGAAATTTTTTTT [CACACA_negctrl_site1090] | 9.77 ± 0.014
ATTTTTTTTAATTTGTACAAATTTTGTTCACAATTT [CACACA_negctrl_site1301] | 10.8 ± 0.4
AAAGTAAAAACACATACATGCATATACACATATAAC [TGCATGCA_site341] | 9.9 ± 0.12

Sequence | gcPBM binding intensity (ln)
TATTGTATCCTTAATGCATGCACCAAATAAAAAAAG [TGCATGCA_site541] | 10.5 ± 0.54
CTTATACTTCTACATCGTACAAAAGATGGTATAATT [XGTACX_site2698] | 10.8 ± 0.43
ATTTTTTTACTGCAACCATATTTTTCCCTTTTATTC [CACACA_negctrl_site1282] | 10.12 ± 0.085
ATAGTATTTTTTATTACACACAAATAAAAAGAAAAA [CACACA_site2087] | 10.2 ± 0.26
TTAGGTATATATAAACGTACTCACAATATCATATAA [XGTACX_site8743] | 11.1 ± 0.71
CTTTAAACCCTGAACACACACAAATACACCCAAAAA [CACACA_site4297] | 10.7 ± 0.54
AAAAATGAGTGACACACACACATATAAATATAAATA [CACACA_site7115] | 10.1 ± 0.25
AGAAATTTACAAATACGTACACACATATATATATAT [XGTACX_site3141] | 11.9 ± 1.4
AAATGTATAATTTTTTAATACACTTATTTAAAATAA [CACACA_negctrl_site797] | 10.1 ± 0.2
TTATATATATGACTTTGTACATATACATATTTTTTA [XGTACX_site4669] | 10.7 ± 0.54
TGTATGATTATGTTGTGTACGTAAAATATGAAAAAT [XGTACX_site1720] | 11.5 ± 0.89
TATTATATTATGTGATGTACATATTTATATAGGCCC [XGTACX_site4746] | 11.2 ± 0.8
ATTTTTTTTTCTTGTACACACTATTTTATAATTTTA [CACACA_site6102] | 11.6 ± 0.93
TTTTTTTTTTTTTGGGGTACATTTTAATTAATATTA [XGTACX_site4866] | 11.4 ± 0.86
ACTTGACACGGACACACACACATATATAAAAAAAAA [CACACA_site4576] | 11.2 ± 0.91
TTTTTTTTTTTTACGTGTACATAAATGTTAAGTAAT [XGTACX_site3901] | 11.4 ± 0.91
GTTCCATATATTACATGTACATATTTTTACATTTAA [XGTACX_site660] | 11.2 ± 0.72
ATAATCTGACAAATGTGTACACATATATATATATAT [XGTACX_site2379] | 11.6 ± 0.97
ATCCTTTATTTTTTTTGTACATAAAAATAACTCGAG [XGTACX_site3885] | 11.1 ± 0.62
ATATATATAAATATATGTACTAATATATACATATAT [XGTACX_site2289] | 11 ± 0.69
AAAATATATACACAAACATGCATATAATAAATAAAT [TGCATGCA_site711] | 9.895 ± 0.064
GAAAATTTTTGGTGTACACAAAAAAATCCAAAAAAA [CACACA_site5042] | 11.7 ± 0.87
